{"source": "ChEMBL document CHEMBL4513216", "about": "“Probing the Open Global Health Chemical Diversity Library for Multistage-Active Starting Points for Next-Generation Antimalarials” (ACS Infect Dis, 2020)", "note": "Among all 69,000 compounds or so, about 8,600 (12%) showed an effect of 50% or more. Many of the other results were omitted from the sample, so strong results are more common in it than they were.", "data": [{"system": "Plasmodium berghei", "test": "Screen against P. berghei liver stage (PbLuc), transformed with Luciferase, at 10uM", "format": "functional, HepG2", "conditions": "tested at 10 uM", "units": {"INHIBITION": "%"}, "values": [{"smiles": "COc1c(F)cc(-c2cn(CCn3c(C)cc(C)nc3=O)nn2)cc1Cl", "INHIBITION": -4.68}, {"smiles": "CCOc1ccc2[nH]c(=O)c(CN3CCC(O)CC3)cc2c1", "INHIBITION": 20.2}, {"smiles": "Cc1ccc2cc(C(=O)N3CCCN(C)CC3)ccc2n1", "INHIBITION": 48}, {"smiles": "CCN1CCCCC1C(=O)N1CCc2onc(-c3ccc(Cl)cc3)c2C1", "note": "(stereo not drawn)", "INHIBITION": 20.2}, {"smiles": "COc1cc(N2C[C@@H]3COC[C@]3(COc3ncccc3F)C2)ncn1", "INHIBITION": 73}, {"smiles": "O=C(Nc1nccs1)NC1CCN(Cc2ccccc2)CC1", "INHIBITION": 15}, {"smiles": "CC(=O)N1N=C(c2cccs2)OC1C(=O)Nc1ccc(C)cc1", "note": "(stereo not drawn)", "INHIBITION": -25.1}, {"smiles": "Cc1nc(C2CN(Cc3ccc(F)cc3Br)CCO2)no1", "note": "(stereo not drawn)", "INHIBITION": 11.8}, {"smiles": "CC(C)(C)OC(=O)N1CCCc2ccc(NCc3ccon3)cc21", "INHIBITION": 55.4}, {"smiles": "Cc1sc2c(C3CCNCC3)nc(Nc3cccc(F)c3)n2c1C", "INHIBITION": 54.6}, {"smiles": "N[C@H]1CN(CCOc2ccc(F)cc2)C[C@@H]1C1CC1", "INHIBITION": 27.6}, {"smiles": "CCc1nccn1C1CCCN(C(=O)c2ccc(N(C)C)nn2)C1", "note": "(stereo not drawn)", "INHIBITION": 45.65}, {"smiles": "CN(C(=O)Cc1ccc(NC(=O)NC2CC2)cc1)c1ccccc1", "INHIBITION": 8.845}, {"smiles": "O=C(C[C@@H]1COC[C@H]2CN(Cc3cccnc3)C[C@@H]12)N1CCOCC1", "INHIBITION": 19.5}, {"smiles": "Cc1cc2c(cc1Cl)C=CC1(CCN(CC(=O)N3CCCC3)CC1)O2", "INHIBITION": 85.5}, {"smiles": "CCNC(=O)NC(=O)CNc1cc(C#N)ccc1OCC", "INHIBITION": -9.76}, {"smiles": "O=C(Nc1cnn(-c2ccccc2Cl)c1)NC1CCC(O)CC1", "note": "(stereo not drawn)", "INHIBITION": -66.7}, {"smiles": "Cc1c(C(=O)NC(C)C)nnn1-c1cccc(C(F)(F)F)c1", "INHIBITION": 15.2}, {"smiles": "O=C(C1CC1)N1CCc2ccccc2C12CCNCC2", "INHIBITION": 55.4}, {"smiles": "CSCCNC(=O)C1CCC(=O)N(C2CCCC2)C1", "note": "(stereo not drawn)", "INHIBITION": 17.9}, {"smiles": "Cc1ccc(CN2CC[C@H]3O[C@@H](C(=O)N4CCCO4)CC[C@H]32)s1", "INHIBITION": 66.9}, {"smiles": "CN1CC2(CCN(Cc3cc(Cl)ccc3OCC(=O)O)CC2)OC1=O", "INHIBITION": 33.3}, {"smiles": "O=c1ccc(-c2cccs2)nn1CN1CCOCC1", "INHIBITION": -1.33}, {"smiles": "CCn1nc(C)c(CN(C)S(=O)(=O)c2cnn(C)c2)c1C", "INHIBITION": 6.83}, {"smiles": "CC(=O)Nc1ccc(-n2cncn2)c(F)c1", "INHIBITION": -6.91}, {"smiles": "Cn1c(N)nnc1SCc1ccc(Cl)cc1Br", "INHIBITION": 11.6}, {"smiles": "CCc1ccc(-c2ncc3c(n2)N(C)CCN(CCN(C)C)C3=O)cc1", "INHIBITION": 79.7}, {"smiles": "Cc1cc2c(cc1Cl)C=CC1(CCN(C(=O)N3CCOCC3)CC1)O2", "INHIBITION": 89.9}, {"smiles": "CCc1nccn1C1CCCN(C(=O)c2csc(C3CC3)n2)C1", "note": "(stereo not drawn)", "INHIBITION": -4.16}, {"smiles": "Cc1ncnc2c1CCN(c1ccccn1)CC2", "INHIBITION": -15.6}, {"smiles": "CC1CCCN(C(=O)c2csc(S(N)(=O)=O)c2)CC1", "note": "(stereo not drawn)", "INHIBITION": 11.5}, {"smiles": "Cc1c(C(=O)N(C)c2ccccc2)cccc1N(C)S(C)(=O)=O", "INHIBITION": 22.07}, {"smiles": "Cc1ncsc1CN(C)Cc1cc2c(cc1OC(F)F)OCO2", "INHIBITION": 34.9}, {"smiles": "CCn1c(Cn2cncn2)nnc1C1CCN(Cc2ccncc2)CC1", "INHIBITION": -22.1}, {"smiles": "CSC(C)(C)CNC(=O)NC1CCN(CC(F)F)CC1", "INHIBITION": 33.7}, {"smiles": "c1cnc(N2CCCC(c3cc4cccnc4[nH]3)C2)nc1", "note": "(stereo not drawn)", "INHIBITION": 72.5}, {"smiles": "O=C(c1ccoc1)N1CCC2(CCC(=O)N2Cc2ccncc2)CC1", "INHIBITION": 43.8}, {"smiles": "CCC(C)N(C)S(=O)(=O)c1ccc(CCNC(C)=O)s1", "note": "(stereo not drawn)", "INHIBITION": 13.7}, {"smiles": "COc1ccc(-c2n[nH]cc2CNC2CCN(C3CC3)CC2)cc1", "INHIBITION": -39.6}, {"smiles": "O=S1(=O)CCN(Cc2cccnc2)[C@H]2CCN(c3ncccn3)CC[C@H]21", "INHIBITION": 46.8}, {"smiles": "CC(C(=O)Nc1nccs1)N(C)Cc1cccc(C#N)c1", "note": "(stereo not drawn)", "INHIBITION": 22.6}, {"smiles": "COCc1cnc2n1CCN(C(=O)C1=CCCCC1)C2C", "note": "(stereo not drawn)", "INHIBITION": 14.2}, {"smiles": "CNc1nc2cn(CCc3ccc(Cl)cc3)c(=O)c-2c[nH]1", "INHIBITION": -15.5}, {"smiles": "CN(C(=O)Cc1ccc(F)cc1)C1CCN(c2ccccn2)CC1", "INHIBITION": -1.14}, {"smiles": "O=C(c1cscn1)N1CCC2(CCN(Cc3cccs3)CC2)C1", "INHIBITION": -5.12}, {"smiles": "Cc1ncc2c(n1)CN(C=C1NN=C(c3occc3C)O1)CC2", "INHIBITION": 47.6}, {"smiles": "CCCN1CC[C@@H]2OC[C@H](C(=O)Nc3cccnc3)C[C@@H]2C1", "INHIBITION": 59.9}, {"smiles": "CCOC(=O)C1(NC(=O)CCNc2cc(C)ccc2OC)CCCCC1", "INHIBITION": -7.77}, {"smiles": "COc1cccc(Cc2nc3c([nH]2)CC(C)(C)CNC3=O)c1OC", "INHIBITION": 55.5}, {"smiles": "CCO[C@@H]1CCN(C(=O)c2ccnnc2)[C@@H]1Cc1cnn(C)c1", "INHIBITION": 69.5}, {"smiles": "CCCc1cc(C(=O)N(Cc2cccnc2)C2CCCCC2)[nH]n1", "INHIBITION": -9.87}, {"smiles": "O=C1[C@H]2CN(Cc3ccco3)C[C@H]2CN1c1ccsc1", "INHIBITION": 31.1}, {"smiles": "Cc1ccc(C(=O)NCCCN2CCOCC2)c(Cl)c1", "INHIBITION": -56.5}, {"smiles": "CS(=O)(=O)c1ccc(-c2nc(C(=O)N3CCCC3)n3ccccc23)cc1", "INHIBITION": -42.9}, {"smiles": "O=C(c1ccccn1)N1C[C@@H](OCc2cccnc2)[C@H]2OCCC[C@@H]21", "INHIBITION": -21.1}, {"smiles": "Cc1cccc(C2CCN(S(=O)(=O)c3cn(C)cn3)CC2)n1", "INHIBITION": -41.8}, {"smiles": "Cc1cccc(C2(CNC(=O)CO)CCCC2)c1", "INHIBITION": 21.5}, {"smiles": "Cn1cc(CN2CCCC3(COCCN(Cc4c[nH]nn4)C3)C2)cn1", "note": "(stereo not drawn)", "INHIBITION": -6.23}, {"smiles": "Cc1c(CN2CC[C@@H](N3CCC(O)CC3)[C@H](O)C2)[nH]c2ccc(F)cc12", "INHIBITION": 66.9}, {"smiles": "CN1C(=O)CC(c2ccccc2)C12CCN(CCO)CC2", "note": "(stereo not drawn)", "INHIBITION": -63.9}, {"smiles": "CCNC(=O)[C@@H]1C[C@H](NC(=O)Cc2ccsc2)CN1Cc1ccc(C)o1", "INHIBITION": 24.6}, {"smiles": "CN1CC=C(c2noc(CCC(=O)N3CCCC3)n2)CC1", "INHIBITION": 41.6}, {"smiles": "CCC(Nc1ccc(Oc2ccccc2OC)cc1)C(N)=O", "note": "(stereo not drawn)", "INHIBITION": -34.1}, {"smiles": "CSCCc1c(-c2ccccc2)ncn1CCNc1cccnc1", "INHIBITION": 63.6}, {"smiles": "COc1ccc(OC)c(C2CCN(C(=O)C3CCOCC3)C2)c1", "note": "(stereo not drawn)", "INHIBITION": 50.1}, {"smiles": "COc1ncc(NS(=O)(=O)c2cccc(C)c2)c(OC)n1", "INHIBITION": 34.6}, {"smiles": "CC(C)Nc1nc2c(c(NC3CC3)n1)CN(C(=O)c1ccncc1)CC2", "INHIBITION": 5.36}, {"smiles": "Cc1noc(NC(=O)c2ccc(F)cc2)n1", "INHIBITION": 25.1}]}]}
